# According to PubChem BioAssay AID1159580 (chemical genetic matrix, 2015):
# Among all 5,500 compounds or so, about 2,000 (36%) were called active. Inconclusive results (about 18%) are left out. Some of the results follow. Unmarked numbers belong to inactive results. No stated cut-off is given here; in the data, active means normalized growth mostly below about 0.91 (no sharp cut-off); inconclusive means no clear call, values can overlap the other calls; inactive means mostly above about 0.92.
# Assay: chemical genetic growth profiling, strain panel (AID 1159580);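 further: tested at 20 µM; growth read once vehicle control cultures reached saturation at 30 °C; 1 = growth at the plate median or of vehicle wells; lower values mean less growth of the strain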
# Conditions: growth OD
# [1] = S. cerevisiae deletion strains, locus YAL013W, strain DEP1, hits give low values
# [2] = S. cerevisiae deletion strains, locus YBR229C, strain ROT2, hits give low values
# [3] = S. cerevisiae deletion strains, locus YCL061C, strain MRC1, hits give low values
# [4] = S. cerevisiae deletion strains, locus YDL101C, strain DUN1, hits give low values
# [5] = S. cerevisiae deletion strains, locus YDL134C, strain PPH21, hits give low values
# [6] = S. cerevisiae deletion strains, locus YDR150W, strain NUM1, hits give low values
# [7] = S. cerevisiae deletion strains, locus YEL061C, strain CIN8, hits give low values
# [8] = S. cerevisiae deletion strains, locus YGR078C, strain PAC10, hits give low values
# [9] = S. cerevisiae deletion strains, locus YHR030C, strain SLT2, hits give low values
# [10] = S. cerevisiae deletion strains, locus YHR087W, strain rtc3, hits give low values
# [11] = S. cerevisiae deletion strains, locus YJL187C, strain SWE1, hits give low values
# [12] = S. cerevisiae deletion strains, locus YJR043C, strain POL32, hits give low values
# [13] = S. cerevisiae deletion strains, locus YJR075W, strain HOC1, hits give low values
# [14] = S. cerevisiae deletion strains, locus YLR039C, strain RIC1, hits give low values
# [15] = S. cerevisiae deletion strains, locus YLR058C, strain SHM2 (second series), hits give low values
# [16] = S. cerevisiae deletion strains, locus YLR085C, strain ARP6, hits give low values
# [17] = S. cerevisiae deletion strains, locus YLR262C, strain YPT6, hits give low values
# [18] = S. cerevisiae deletion strains, locus YML094W, strain GIM5, hits give low values
# [19] = S. cerevisiae deletion strains, locus YMR219W, strain ESC1, hits give low values
# [20] = S. cerevisiae deletion strains, locus YMR263W, strain SAP30, hits give low values
# [21] = S. cerevisiae deletion strains, locus YMR307W, strain GAS1, hits give low values
# [22] = S. cerevisiae deletion strains, locus YNL153C, strain GIM3, hits give low values
# [23] = S. cerevisiae deletion strains, locus YNL298W, strain CLA4 (second series), hits give low values
# [24] = S. cerevisiae deletion strains, locus YNL322C, strain KRE1, hits give low values
# [25] = S. cerevisiae deletion strains, locus YNR030W, strain Alg12, hits give low values
# [26] = S. cerevisiae deletion strains, locus YPL055C, strain LGE1, hits give low values
# [27] = S. cerevisiae deletion strains, locus YPL241C, strain CIN2, hits give low values
# [28] = S. cerevisiae deletion strains, locus YPR135W, strain CTF4, hits give low values
# [29] = S. cerevisiae deletion strains, locus YOL006C, strain TOP1, hits give low values
# [30] = S. cerevisiae strains, strain wild type, hits give low values
# [31] = S. cerevisiae deletion strains, locus YKL190W, strain CNB1, hits give low values
# [32] = S. cerevisiae deletion strains, locus YNL128W, strain TEP1, hits give low values
# [33] = S. cerevisiae deletion strains, locus YGR229C, strain SMI1, hits give low values
structure (smiles),measurement,setting,value
C/C(=N/O)c1ccc2c(c1)C(C)(C)CCC2(C)C,normalized growth,[1],1.01
same,normalized growth,[2],0.987
same,normalized growth,[3],0.964
same,normalized growth,[4],1.01
same,normalized growth,[5],0.99
same,normalized growth,[6],0.985
same,normalized growth,[7],0.995
same,normalized growth,[8],0.981
same,normalized growth,[9],0.984
same,normalized growth,[10],0.977
same,normalized growth,[11],0.976
same,normalized growth,[12],0.989
same,normalized growth,[13],0.954
same,normalized growth,[14],0.847
same,normalized growth,[15],0.985
same,normalized growth,[16],0.963
same,normalized growth,[17],0.939
same,normalized growth,[18],0.992
same,normalized growth,[19],0.991
same,normalized growth,[20],0.979
same,normalized growth,[21],0.92
same,normalized growth,[22],0.967
same,normalized growth,[23],0.962
same,normalized growth,[24],0.995
same,normalized growth,[25],0.958
same,normalized growth,[26],0.996
same,normalized growth,[27],0.953
same,normalized growth,[28],0.915
CCCc1ccc(/C(C)=N\O)cc1,normalized growth,[1],0.939
same,normalized growth,[2],0.921 (active)
same,normalized growth,[4],0.955
same,normalized growth,[5],0.965
same,normalized growth,[6],0.858
same,normalized growth,[7],0.902 (active)
same,normalized growth,[8],0.93
same,normalized growth,[9],0.778
same,normalized growth,[10],0.909 (active)
same,normalized growth,[11],0.926 (active)
same,normalized growth,[12],0.949
same,normalized growth,[13],0.816 (active)
same,normalized growth,[14],0.777 (active)
same,normalized growth,[15],0.92 (active)
same,normalized growth,[16],0.756 (active)
same,normalized growth,[17],0.834
same,normalized growth,[18],0.947
same,normalized growth,[19],0.932 (active)
same,normalized growth,[20],0.963
same,normalized growth,[21],1.18
same,normalized growth,[22],0.946
same,normalized growth,[23],0.94
same,normalized growth,[24],0.919 (active)
same,normalized growth,[25],0.96
same,normalized growth,[29],0.945
same,normalized growth,[26],0.848
same,normalized growth,[27],0.949
same,normalized growth,[28],0.518 (active)
CCCc1ccc(-c2nc(-c3ccc(C)cc3)no2)cc1,normalized growth,[1],0.999
same,normalized growth,[2],0.994
same,normalized growth,[4],0.971
same,normalized growth,[6],1.01
same,normalized growth,[7],1.01
same,normalized growth,[8],0.973
same,normalized growth,[9],1
same,normalized growth,[10],0.984
same,normalized growth,[11],0.978
same,normalized growth,[12],0.991
same,normalized growth,[13],0.95
same,normalized growth,[14],1.09
same,normalized growth,[15],0.995
same,normalized growth,[16],1.02
same,normalized growth,[17],1.04
same,normalized growth,[18],0.988
same,normalized growth,[19],0.992
same,normalized growth,[20],0.994
same,normalized growth,[21],1.04
same,normalized growth,[22],0.965
same,normalized growth,[23],0.987
same,normalized growth,[24],0.989
same,normalized growth,[25],0.973
same,normalized growth,[26],0.975
same,normalized growth,[27],0.941
same,normalized growth,[28],1.06
same,normalized growth,[30],1.01
CC(=O)Nc1ccc(S(=O)(=O)NCCCN2CCN(Cc3ccccc3)CC2)cc1Cl,normalized growth,[1],0.993
same,normalized growth,[2],1.01
same,normalized growth,[3],0.999
same,normalized growth,[4],0.952
same,normalized growth,[6],0.924
same,normalized growth,[7],1.04
same,normalized growth,[8],0.983
same,normalized growth,[9],1.03
same,normalized growth,[10],1.02
same,normalized growth,[11],1.01
same,normalized growth,[12],0.992
same,normalized growth,[13],1.01
same,normalized growth,[31],0.993
same,normalized growth,[14],0.992
same,normalized growth,[15],1.01
same,normalized growth,[16],1.02
same,normalized growth,[17],1
same,normalized growth,[18],1.01
same,normalized growth,[19],0.996
same,normalized growth,[20],0.944
same,normalized growth,[32],0.986
same,normalized growth,[22],0.994
same,normalized growth,[23],0.969
same,normalized growth,[24],0.999
same,normalized growth,[25],0.99
same,normalized growth,[29],1.02
same,normalized growth,[26],0.915
same,normalized growth,[27],1
same,normalized growth,[28],0.926
Cc1ccc(S(=O)(=O)N2CCN(CCOc3ccccc3)CC2)cc1,normalized growth,[1],1
same,normalized growth,[2],0.994
same,normalized growth,[3],0.982
same,normalized growth,[4],0.992
same,normalized growth,[5],1
same,normalized growth,[6],0.961
same,normalized growth,[7],0.972
same,normalized growth,[8],0.993
same,normalized growth,[33],0.99
same,normalized growth,[9],0.896
same,normalized growth,[10],0.995
same,normalized growth,[11],0.995
same,normalized growth,[12],1
same,normalized growth,[13],0.984
same,normalized growth,[14],0.828
same,normalized growth,[15],0.987
same,normalized growth,[16],0.966
same,normalized growth,[17],0.701 (active)
same,normalized growth,[18],0.944
same,normalized growth,[19],0.985
same,normalized growth,[32],0.997
same,normalized growth,[22],0.989
same,normalized growth,[23],0.96
same,normalized growth,[24],0.997
same,normalized growth,[25],0.967
same,normalized growth,[26],0.953
same,normalized growth,[27],0.982
same,normalized growth,[28],0.99
O=C(Cc1ccccc1)NC1CCN(S(=O)(=O)c2ccc(Cl)cc2)CC1,normalized growth,[1],1.01
same,normalized growth,[2],1
same,normalized growth,[3],0.992
same,normalized growth,[4],1.01
same,normalized growth,[6],0.996
same,normalized growth,[7],1.01
same,normalized growth,[8],0.98
same,normalized growth,[33],0.992
same,normalized growth,[9],0.973
same,normalized growth,[10],1
same,normalized growth,[12],0.985
same,normalized growth,[13],0.962
same,normalized growth,[31],0.994
same,normalized growth,[14],1
same,normalized growth,[15],0.993
same,normalized growth,[16],1.01
same,normalized growth,[17],1.01
same,normalized growth,[18],1
same,normalized growth,[19],0.999
same,normalized growth,[20],0.992
same,normalized growth,[22],0.982
same,normalized growth,[23],1.03
same,normalized growth,[24],0.998
same,normalized growth,[25],1
same,normalized growth,[29],1.02
same,normalized growth,[26],0.986
same,normalized growth,[27],1.03
same,normalized growth,[28],0.971
same,normalized growth,[30],1.01
O=S(=O)(c1ccc(Cl)cc1)N1CCN(Cc2ccccc2)CC1,normalized growth,[1],1.01
same,normalized growth,[2],0.99
same,normalized growth,[3],1.01
same,normalized growth,[4],0.985
same,normalized growth,[6],0.986
same,normalized growth,[7],0.958
same,normalized growth,[8],0.992
same,normalized growth,[9],0.856
same,normalized growth,[10],0.978
same,normalized growth,[12],1.01
same,normalized growth,[13],0.982
same,normalized growth,[14],0.846
same,normalized growth,[15],1
same,normalized growth,[16],0.985
same,normalized growth,[17],0.809 (active)
same,normalized growth,[18],0.967
same,normalized growth,[19],0.994
same,normalized growth,[20],1.02
same,normalized growth,[22],1
same,normalized growth,[23],0.956
same,normalized growth,[24],0.998
same,normalized growth,[25],0.987
same,normalized growth,[26],0.972
same,normalized growth,[27],0.978
same,normalized growth,[28],0.923
same,normalized growth,[30],0.987
Cc1ccc(S(=O)(=O)N2CCC(C(c3ccccc3)c3ccccc3)CC2)cc1,normalized growth,[1],0.998
same,normalized growth,[2],0.989
same,normalized growth,[3],0.963
same,normalized growth,[4],0.975
same,normalized growth,[6],0.948
same,normalized growth,[7],0.994
same,normalized growth,[8],0.972
same,normalized growth,[9],0.971
same,normalized growth,[10],1.05
same,normalized growth,[12],1
same,normalized growth,[13],1
same,normalized growth,[14],0.97
same,normalized growth,[15],1.01
same,normalized growth,[16],0.989
same,normalized growth,[17],0.989
same,normalized growth,[18],1
same,normalized growth,[19],0.993
same,normalized growth,[20],0.994
same,normalized growth,[21],1.24
same,normalized growth,[32],0.969
same,normalized growth,[22],0.988
same,normalized growth,[23],0.971
same,normalized growth,[24],0.999
same,normalized growth,[25],1.01
same,normalized growth,[26],1.06
same,normalized growth,[27],0.986
same,normalized growth,[28],0.986
same,normalized growth,[30],0.974
